AI-2 QS mod: modulates the Vibrio harveyi AI-2 quorum sensing system. Vibrio harveyi JMH597 AI-2 luminescence/OD600 ratio, 9 h; stronger effect = lower value; strain lacks LuxN and CqsS sensors; 0 = neutral-control median. activity change, % at 7.5 µM. 0.4% of 300,000 active; in the data active = activity change below about -75%, passing the limit was not always enough;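 note: luminescence divided by OD600 gain over 9 h not by final OD600 alone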
HSF1 inhib: HSF1 inhibition; NIH3T3-HGL HSE-luciferase, MG132-induced, luminescence 8 h; stronger effect = lower value; activity change, negative = inhibition, % at 7.5 µM (by protocol); 0.77% of 300,000 active; AID 2098;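 active = more than half of replicate wells show activity change below -50%, luminescence cut by over half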;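 note: luciferase reports HSF-1 transcriptional activity via heat shock element; 0% = median of DMSO wells and -100% = zero luminescence signal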
PG9 binder: binds the HIV-1 gp120 antibody PG9 | 0.43% of 360,000 active | TR-FRET gp120-PG9 antibody binding | inhibition, % at 6.7 µM; in the data active = inhibition above about 8.5%
SMARCA2 act: increases SMARCA2 function in MMTV reporter cells; MG213 cells, MMTV-luciferase reporter, dexamethasone, overnight; activation, % at 9.1 µM; 1% of 370,000 active; AID 652017; in the data active = activation above about 7.8%;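 note: 0% = vehicle wells and 100% = reference activator wells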
HSP90 inh: HSP90 refolding inhibition in rabbit reticulocyte lysate. AID 1789. inhibition, % at 5.6 µM. 0.91% of 290,000 active. luciferase refolding luminescence, 3 h;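 active = inhibition above the screen-wide mean plus 3 SD, computed separately per campaign, cut at about 16% in these data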;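 note: 0% = DMSO wells and 100% = 60 µM geldanamycin wells; inhibitors lower the luminescence because luciferase stays unfolded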
FXN GAA850 act: increases GAA850 frataxin promoter reporter activity; HEK293 lucGAA850 FXN promoter luciferase reporter, 24 h; percent of 10 µM SAHA response; activation, % at 6 µM; 0.56% of 360,000 active; AID 540364;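 active = activation above the average of all compounds screened plus 3 SD, cutoff fixed separately per campaign, cut at about 7.5% in these data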;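 note: 0% = DMSO wells and 100% = 10 µM SAHA wells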
HSP90 confirm: confirmation of HSP90 inhibitors; inhibition, % at 5.9 µM; shares compounds with HSP90 inh; rabbit reticulocyte lysate, luciferase refolding luminescence, 3 h; 64% of 2,300 active; in the data active = inhibition above about 18%;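 note: 0% = vehicle wells and 100% = reference inhibitor wells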
luciferase ctr: counter-screen for HSP90 inhibitors: inhibitors of firefly luciferase; inhibition, % at 5.9 µM; shares compounds with HSP90 inh; purified native firefly luciferase, luminescence; 48% of 2,300 active; AID 1847;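 active = inhibition above the mean inhibition of all tested sample wells plus 3 SD, cut at about 10% in these data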;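 note: 0% = DMSO with luciferase and 100% = wells lacking luciferase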
Target sequence (P08659 whole entry, looked up): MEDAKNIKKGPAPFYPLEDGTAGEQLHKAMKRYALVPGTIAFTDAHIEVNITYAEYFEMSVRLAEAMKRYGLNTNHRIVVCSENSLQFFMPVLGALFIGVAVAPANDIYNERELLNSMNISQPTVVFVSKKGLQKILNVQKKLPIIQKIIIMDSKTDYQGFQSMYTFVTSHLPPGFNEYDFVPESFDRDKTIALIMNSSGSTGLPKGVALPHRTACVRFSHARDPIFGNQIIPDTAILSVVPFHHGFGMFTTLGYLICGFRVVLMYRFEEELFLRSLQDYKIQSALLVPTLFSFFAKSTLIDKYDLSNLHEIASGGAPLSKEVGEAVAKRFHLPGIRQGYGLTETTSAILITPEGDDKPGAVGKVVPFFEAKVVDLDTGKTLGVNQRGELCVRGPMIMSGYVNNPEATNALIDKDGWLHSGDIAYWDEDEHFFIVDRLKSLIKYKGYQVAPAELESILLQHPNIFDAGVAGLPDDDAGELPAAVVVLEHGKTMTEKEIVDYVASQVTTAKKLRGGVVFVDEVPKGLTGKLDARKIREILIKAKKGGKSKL
* hit, by the source's call; x = no result given. The list is not random: actives were taken first. Their share in the collection is about 3.4%.

SMILES	AI-2 QS mod	HSF1 inhib	PG9 binder	SMARCA2 act	HSP90 inh	FXN GAA850 act	HSP90 confirm	luciferase ctr
COc1cccc(N/C=C/C(=O)c2ccc(C)cc2)c1	28.7	3.4	0.4	6.1	19.5*	2.6	34.5*	27.8*
COc1cc(/C=N/NC(=O)c2cc(-c3cccn3C)n[nH]2)cc(OC)c1OC	11.3	-6.8	0.6	2.6	2.0	0.2	x	x
Cc1ccc(OCc2nnnn2-c2ccccc2)cc1	19.4	5.5	1.4	-1.6	75.2*	0.5	0.8	-1.6
Cc1oc(-c2nc3ccccc3n2C)cc1C(=O)c1ccccc1	56.6	-3.1	-3.0	4.1	17.3*	0.8	56.6*	46.2*
Cc1c(O)ccc(/C=N/Nc2ncccc2[N+](=O)[O-])c1O	5.1	35.9	-5.3	2.8	21.4*	0.5	28.5*	28.0*
Cc1ccccc1NC(=S)NNC(=O)c1csc2c1CCC(C)C2 (stereo not drawn)	31.3	-68.5*	0.7	-4.6	67.0*	-7.5	60.5*	52.3*
Cc1ccc2cc(CCNC(=O)c3ccc(S(=O)(=O)N4CCCCC4)cc3)c(=O)[nH]c2c1	16.8	3.0	-2.6	0.7	34.9*	-2.9	0.4	-4.2
CN1CC=C(c2ccc(C(F)(F)F)cc2)N(c2ccc(Br)cc2)C1=O	x	x	x	2.3	x	x	x	x
N#CCC(=O)N/N=C\c1cccc(OC/C=C/c2ccccc2)c1	-53.9	-6.1	-0.8	4.6	21.4*	1.9	26.1*	-26.4
CCNC(=O)C1(C)CCN1CCC(=O)c1ccc(C)cc1 (stereo not drawn)	x	x	-1.6	3.0	x	0.8	x	x
N#CCc1ccc(NC(=O)/C=C/c2ccc([N+](=O)[O-])o2)cc1	-43.4	-34.5	x	x	59.9*	-16.0	9.0	-6.7
O=C1c2ccccc2NC(c2ccc3c(c2)OCCO3)N1c1ccc2c(c1)OCCO2 (stereo not drawn)	6.7	7.7	1.4	2.7	22.3*	-3.2	16.7*	3.0
COc1cc(C2Nc3ccccc3C(=O)N2c2ccc3c(c2)OCCO3)ccc1OCC(C)C (stereo not drawn)	32.4	20.1	-0.3	7.0	44.7*	-0.9	4.0	-9.6
CCC(=O)N/N=C/c1ccc(OS(=O)(=O)c2ccccc2)cc1	16.3	0.4	-3.3	-0.1	21.6*	0.8	-0.8	-4.4
Cc1ccc2c(c1)C(CS(=O)(=O)NCC(C)C)NC2 (stereo not drawn)	x	x	x	-2.3	x	x	x	x
CCOC(=O)C1=C(C(=O)OCC)C2N(Cc3ccc(Br)cc3)c3ccccc3[C@@]23C[C@@H](C(=O)OC)N(S(=O)(=O)c2ccc(F)cc2)C3=N1 (stereo partly drawn)	x	x	-1.2	-1.4	x	x	x	x
C[C@@H]1CCCCO[C@@H](CN(C)C(=O)Nc2ccc(C(F)(F)F)cc2)[C@@H](C)CN([C@H](C)CO)C(=O)c2cc(NS(=O)(=O)c3ccc(Cl)cc3)ccc2O1	x	x	-0.2	1.5	x	x	x	x
CCO[C@@H]1OC(C(=O)N2CCN(Cc3ccc4c(c3)OCO4)CC2)=C[C@H](c2ccc(C(F)(F)F)cc2)[C@H]1CCCO	7.1	-1.6	0.0	-1.4	23.5*	2.0	3.9	-1.8
Cc1ccc(F)c(NC(=S)Nc2cccc3ccccc23)c1	-6.7	-17.9	0.2	-0.5	17.7*	-0.5	-5.7	-8.7
COc1ccc(N=CC2=C(O)c3ccccc3C2=O)cc1	8.1	-24.7	0.2	2.1	28.9*	-2.1	76.8*	79.7*
C[C@@H]1NS(=O)(=O)c2ccc(F)cc2O[C@@H]1c1ccccc1	x	x	-0.7	2.1	x	x	x	x
OCCN1CN(c2ccccc2)C(=S)N(c2ccccc2)C1	x	x	-1.2	-7.8	x	x	x	x
O=C(OC12CCCN(C1)/C(=C/c1cccc(Cl)c1)C2)C1CCCC1 (stereo not drawn)	x	x	x	-3.0	x	x	x	x
O=C(COc1ccc(CO)cc1Cl)Nc1ccc(F)cc1	4.2	33.7	-0.1	3.1	36.8*	0.1	39.4*	35.9*
O=S(=O)(Nc1ccc2c(c1)OCCO2)c1cccc2nsnc12	24.7	-59.4*	-1.0	-3.8	20.0*	-10.0	30.9*	49.6*
SMILES	AI-2 QS mod	HSF1 inhib	PG9 binder	SMARCA2 act	HSP90 inh	FXN GAA850 act	HSP90 confirm	luciferase ctr
Cc1ccc(C)c(NC(=S)Nc2cccc3cnccc23)c1	18.1	12.3	-3.0	-2.1	3.9	-1.2	x	x
CN(C)c1ccc(-c2nc3cc(N)ccc3o2)cc1	2.0	-11.6	5.2	1.1	29.5*	0.9	55.0*	51.5*
Cc1[nH]n(-c2ccccc2)c(=O)c1N=Nc1ccc(C(=O)O)cc1	46.4	-7.0	-0.3	-2.0	36.0*	3.1	33.9*	-17.2
CCOC(=O)C1=C(C(=O)OCC)C2N(Cc3ccc(C#N)cc3)c3ccccc3[C@@]23C[C@@H](C(=O)OC)N(S(=O)(=O)c2ccccc2)C3=N1 (stereo partly drawn)	x	x	0.4	-4.2	x	x	x	x
O=C(Nc1nc2ccc(Cl)cc2s1)c1ccc(Br)o1	26.5	23.2	1.8	4.5	-3.5	-0.2	x	x
Cc1cc(Br)c2nc(-c3ccc(F)cc3)c(Cc3cccc(Cl)c3)n2c1	x	x	5.7	-4.0	x	x	x	x
Cc1cccc(NC(=O)c2ccc([N+](=O)[O-])o2)c1C	23.2	30.7	0.1	3.6	7.0	1.0	x	x
N/C(=N\OC(=O)c1ccccc1)c1ccccn1	23.8	-64.8*	-2.1	0.4	58.4*	-1.4	37.7*	87.0*
CCc1ccc(/C=C2\SC(N3CCCC3)=NC2=O)cc1	13.5	-7.1	-1.9	0.6	25.8*	-0.3	11.5	12.3*
O=C1[C@H]2[C@@H](c3ccc(Cl)cc3)N3C(=O)N(c4cccc(Br)c4)C(=O)[C@@]3(Cc3ccc(Cl)cc3)[C@H]2C(=O)N1C1CCCCC1	23.6	-6.1	-2.6	0.2	9.7	6.6	x	x
Cc1ccc2nc(NC(=O)c3ccccn3)sc2c1	25.9	-5.1	-0.1	-8.8	60.8*	-17.4	93.7*	87.5*
c1ccc(-c2nc(-c3ccc(-c4ccon4)s3)no2)cc1	2.6	17.6	-0.2	3.7	3.9	2.8	x	x
COc1ccccc1OCc1ccc(C(=O)N(C)c2ccccc2)o1	14.5	1.8	0.2	-0.3	31.9*	1.1	3.7	-2.1
Cc1cc(N/C=C/C(=O)c2ccccc2)ccc1Br	4.4	8.3	0.4	7.1	1.9	2.4	x	x
COc1ccc(OC)c(N(CC(=O)N2CCN(Cc3ccccc3)CC2)S(C)(=O)=O)c1	-1.2	-6.3	0.5	-2.1	19.8*	1.0	-1.5	-5.6
CCc1ccc(OCc2ccc(C(=O)O)o2)cc1	31.7	-8.2	0.2	1.5	95.6*	4.5	93.9*	67.9*
CCOc1cccc(C(=O)Nc2ccc3c(c2)OCCO3)c1	8.2	17.6	-1.7	-0.1	19.4*	4.3	45.4*	27.1*
CC(=O)c1sc(-c2ccc(Cl)cc2)cc1N	9.2	4.5	0.2	-2.3	18.0*	2.4	-5.8	-18.7
CCOC(=O)CCCNC(=O)OC1CC2CC1[C@H]1CCCCN1[C@H]2C (stereo partly drawn)	x	x	x	0.0	x	x	x	x
COC(=O)C1=C(C)N(C)C(=NCc2ccc(C(F)(F)F)cc2)NC1c1cccc(F)c1 (stereo not drawn)	x	x	-1.2	0.5	x	x	x	x

Bioassay records: PubChem BioAssay, several laboratories
